Screening data: PubChem BioAssay, Bradner/Qi Labs at DFCI
This excerpt belongs to a sample that is enriched for hits.
CBX7 inh: CBX7 chromodomain binding inhibitors, primary screen, biochemical, AlphaScreen | Chromobox protein homolog 7 (Homo sapiens), O95931 | AlphaScreen His6-CBX7 / biotin-H3K27me3 peptide binding; active compounds read low | normalised signal (fraction of DMSO) (no concentration beside the values) | 66,000 compounds, 1.1% hits | AID 1224903, 2016; in the data active = normalised signal below about 0.5
Target sequence (O95931 whole entry, looked up): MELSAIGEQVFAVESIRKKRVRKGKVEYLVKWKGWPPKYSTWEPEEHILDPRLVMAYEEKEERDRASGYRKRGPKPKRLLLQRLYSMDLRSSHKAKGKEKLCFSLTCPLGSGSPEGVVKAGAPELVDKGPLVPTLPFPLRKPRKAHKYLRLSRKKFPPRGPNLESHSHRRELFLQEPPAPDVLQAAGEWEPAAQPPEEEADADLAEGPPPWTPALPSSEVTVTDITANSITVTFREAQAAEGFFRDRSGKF
Large screens that a line does not name were inactive.

Brc1cccc(-c2nc(-c3ccccc3)c(-c3ccc(Oc4ccccc4)cc3)[nH]2)c1	none
CN(C)S(=O)(=O)c1ccc(C(=O)Nc2nnc(-c3ccc(Cl)s3)o2)cc1	CBX7 inh 0.22
O=C(CC1Nc2ccccc2NC1=O)NCc1ccccc1Cl (configuration not stated)	none
Cc1ccc(Nc2nc(-c3ccccc3)c3cc(Cl)ccc3n2)c(C)c1	none
CCCc1cc(C(=O)Nc2ccc3c(c2)OCO3)no1	none
O=C(CCc1nc2sc3c(c2c(=O)[nH]1)CCCC3)NCc1ccccn1	CBX7 inh 0.34
CCC1Oc2ccccc2N(CC(=O)NCCCN(CC)c2cccc(C)c2)C1=O (configuration not stated)	none
c1ccc(N2CCN(c3nnc(Cc4cccnc4)c4ccccc34)CC2)cc1	none
Cc1cc(C)n(-c2nc3ccccc3nc2Nc2ccc(F)cc2)n1	none
Cc1ccc(NC(=O)CSc2nccn2-c2ccc(Cl)cc2)cc1	none
COCCCNC(=O)CSc1nc(-c2cccc(Cl)c2)[nH]c1-c1ccccc1	none
O=C(NCCc1ccccc1)c1cc(-c2ccc(F)cc2)on1	none
Cc1cccn2c(Nc3ccccc3)c(-c3ccccn3)nc12	none
O=C(CSc1nnc(-c2cccnc2)n1-c1ccccc1)c1c[nH]c2ccccc12	none
COc1cc(Nc2nc(-c3ccccc3)cs2)c(OC)cc1Cl	none
Cc1ccc(-c2nc3nc(-c4ccc(Br)cc4)cn3nc2-c2ccc(C)cc2)cc1	none
Cc1ccc(NC(=O)C2c3ccccc3C(=O)N3CCc4ccccc4C23)nc1 (configuration not stated)	CBX7 inh 0.3
COc1ccc(OC)c(NC(=O)c2c(NCc3ccc(OC)c(OC)c3)sc3c2CCC3)c1	none
CCCCn1c(COc2ccc(Cl)cc2)nc2ccccc21	none
COc1ccc(OC)c(NCC(O)Cn2c3ccccc3c3ccccc32)c1 (configuration not stated)	CBX7 inh 0.3
CCC1=Nc2cc(C(=O)NCc3ccccc3Cl)ccc2Sc2ccc(Cl)cc21	none
Cc1cccc(C)c1Nc1c(-c2ccccn2)nc2c(C)cccn12	none
CC(C)(C)c1ccc(-c2csc(NC(=O)c3ccc(F)cc3)n2)cc1	none
CCOC(CNC(=O)c1ccc2c(c1)ncn2-c1cc(OC)ccc1OC)OCC	none
COc1ccc2c(c1)c(CC(=O)NC1CC1)c(C)n2C(=O)c1ccc(Cl)cc1	none
CCN(CC)S(=O)(=O)c1ccc(C(=O)Nc2nnc(C3CC3)o2)cc1	CBX7 inh 0.00295
COc1ccc(C)cc1NC(=O)Cn1cnc2sc3c(c2c1=O)CCCC3	none
O=c1[nH]c2ccc(NCc3ccc(OCc4ccc(Cl)cc4)cc3)cc2[nH]1	none
CCN(CCCNC(=O)c1nn(-c2ccccc2OC)c(=O)c2ccccc12)c1cccc(C)c1	CBX7 inh 0.48
COc1ccccc1C(=O)N1CC(=O)Nc2ccc(F)cc2C1c1ccccc1 (configuration not stated)	none
CCOC(=O)c1sc(NC(=O)c2ccc(Cl)s2)nc1C	none
COC(=O)c1c[nH]n2c(=O)c(Cc3ccccc3F)c(C)nc12	none
CC(C)c1ccc(Nc2c(-c3ccccn3)nc3ccccn23)cc1	CBX7 inh 0.21
COc1cc(-c2nc(-c3ccccc3)c(-c3cccs3)[nH]2)cc(OC)c1O	CBX7 inh 0.48
c1ccc(Nc2c(-c3ccc(N4CCOCC4)cc3)nc3ccccn23)cc1	none
CCc1ccc(NS(=O)(=O)c2ccc3[nH]cc(C(=O)NC4CCC(C)CC4)c(=O)c3c2)cc1 (configuration not stated)	none
Oc1cccc2ccc(Oc3cccc4cccnc34)nc12	none
Cc1c(C)n(CC(O)CNCc2ccccc2)c2ccccc12 (configuration not stated)	none
CCOc1ccc(CCNC(=O)CCCc2cn(C)c3ccccc23)cc1OCC	none
Cn1c(CCCNC(=O)c2ccc(F)cc2)nc2ccccc21	none
Cc1ccc(NC(=O)Nc2ccc(Cc3ccncc3)cc2)cc1C	none
CCc1ccc2nc(N3CCC(C(=O)NCCN4CCCCC4C)CC3)sc2c1 (configuration not stated)	none
COc1ccc(OCC(=O)Nc2cccc(-c3nc4cc(C)cc(C)c4o3)c2C)cc1	none
Cc1cccc(NC(=O)c2cc(S(=O)(=O)N3CC(C)CC(C)C3)ccc2F)c1 (configuration not stated)	none
CCC(=O)N1CCc2cc(S(=O)(=O)N(CCc3ccccc3)Cc3ccccc3)ccc21	none
COc1ccc(Cc2cnc(NC(=O)c3ccc(C)cc3)s2)cc1	none
COc1cc2c(cc1OC)C(C(=O)Nc1cnc3ccccc3c1)C1c3ccccc3CCN1C2=O (configuration not stated)	none
O=C(CSc1ncc(-c2ccccc2)[nH]1)NC1CCCCC1	none
COc1ccc(-c2nnc(NC(=O)c3ccc(S(=O)(=O)N4CCOCC4)cc3)o2)c(OC)c1	none
CC(NC(=O)C1CCN(S(=O)(=O)c2cccc3cccnc23)CC1)c1ccccc1 (configuration not stated)	none
COCCNC(=O)c1nn(-c2ccccc2OC)c(=O)c2ccccc12	none
CCc1nnc(NC(=O)c2ccc(S(=O)(=O)N(CC)c3ccccc3)cc2)o1	CBX7 inh 0.0735
CCOC(=O)N1CCN(c2c(NCCCN3CCN(C4CCCCC4)CC3)c(=O)c2=O)CC1	none
CC(C)(c1ccccc1)c1ccc(OCCN2CCOCC2)cc1	CBX7 inh 0.297
CCc1cc(-c2[nH]ncc2-c2ccc3c(c2)OCCO3)c(O)cc1OC	CBX7 inh 0.381
COc1ccc(-c2nn(C)c(=O)c3ccccc23)cc1CNC(=O)c1ccccc1OC	none
